From PubChem BioAssay AID1159580 (chemical genetic matrix, 2015)
Where “and” joins values, the source holds several entries; their conditions need not be identical. Equal values may be shown once. Out of some 5,500 compounds screened, about 2,000 (36%) were called active. Another 18% or so got no clear call; they are omitted. No stated cut-off is given here; in the data, active means normalized growth mostly below about 0.91 (no sharp cut-off); inconclusive means no clear call, values can overlap the other calls; inactive means mostly above about 0.92. This is one part of the list.

Assay: chemical genetic growth profiling, strain panel (AID 1159580);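 further: tested at 20 µM; growth read once vehicle control cultures reached saturation at 30 °C; 1 = growth at the plate median or of vehicle wells; lower values mean less growth of the strain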
Details: S. cerevisiae deletion strains, growth OD

Measured: normalized growth

CC1(C)S[C@@H]2[C@H](NC(=O)[C@@H](N)c3ccc(O)cc3)C(=O)N2[C@H]1C(=O)O
inactive: locus YAL013W, strain DEP1, hits give low values 1.01 | locus YAL021C, strain ccr4, hits give low values 0.97 | locus YAL026C, strain drs2, hits give low values 0.976 | locus YAL030W, strain snc1, hits give low values 0.999 | locus YBL061C, strain skt5, hits give low values 1.01 | locus YBR009C, strain hhf1, hits give low values 0.951 | locus YBR021W, strain FUR4, hits give low values 1 | locus YBR023C, strain chs3, hits give low values 0.996 | locus YBR171W, strain sec66, hits give low values 0.987 | locus YBR229C, strain ROT2, hits give low values 1 | locus YBR231C, strain swc5, hits give low values 1 | locus YBR279W, strain paf1, hits give low values 0.99 | locus YCL011C, strain gbp2, hits give low values 0.988 | locus YCL016C, strain dcc1, hits give low values 0.992 | locus YCL029C, strain bik1, hits give low values 1.01 | locus YCL069W, strain vba3, hits give low values 0.989 | locus YCR088W, strain abp1, hits give low values 0.983 | locus YDL005C, strain med2, hits give low values 0.993 | locus YDL035C, strain GPR1, hits give low values 1.02 | locus YDL040C, strain nat1, hits give low values 0.995 | locus YDL074C, strain BRE1, hits give low values 1.01 | locus YDL101C, strain DUN1, hits give low values 1.01 | locus YDL185W, strain tfp1, hits give low values 0.997 | locus YDL192W, strain arf1, hits give low values 1 | locus YDR001C, strain nth1, hits give low values 0.964 | locus YDR069C, strain doa4, hits give low values 1.01 | locus YDR101C, strain arx1, hits give low values 1 | locus YDR137W, strain rgp1, hits give low values 0.938 | locus YDR159W, strain sac3, hits give low values 0.991 | locus YDR162C, strain NBP2, hits give low values 1.03 | locus YDR195W, strain ref2 0.98 | locus YDR297W, strain sur2, hits give low values 0.998 | locus YDR318W, strain mcm21, hits give low values 0.998 | locus YDR334W, strain swr1, hits give low values 0.982 | locus YDR335W, strain msn5, hits give low values 0.996 | locus YDR388W, hits give low values 1.01 | locus YDR392W, strain spt3, hits give low values 0.936 | locus YDR502C, strain sam2, hits give low values 0.999 | locus YEL003W, strain gim4, hits give low values 0.991 | locus YEL037C, strain rad23, hits give low values 0.983 | locus YEL061C, strain CIN8 (second series), hits give low values 0.988 | locus YEL061C, strain CIN8, hits give low values 1.01 | locus YER015W, strain faa2, hits give low values 0.998 | locus YER016W, strain bim1, hits give low values 0.967 | locus YER110C, hits give low values 1.01 | locus YER111C, strain swi4, hits give low values 0.98 | locus YER155C, strain BEM2 (second series), hits give low values 0.996 | locus YER155C, strain BEM2, hits give low values 1 | locus YER167W, strain BCK2, hits give low values 1.01 | locus YFR010W, strain ubp6, hits give low values 0.987 | locus YGL078C, strain dbp3, hits give low values 1 | locus YGL086W, strain mad1, hits give low values 0.994 | locus YGL167C, strain pmr1, hits give low values 1.01 | locus YGL173C, strain kem1, hits give low values 1.02 | locus YGL227W, strain vid30, hits give low values 1 | locus YGL240W, strain doc1, hits give low values 1.02 | locus YGL248W, strain PDE1, hits give low values 1.02 | locus YGL253W, strain hxk2, hits give low values 0.99 | locus YGR078C, strain PAC10, hits give low values 1 | locus YGR135W, strain pre9, hits give low values 0.986 | locus YGR252W, strain gcn5, hits give low values 0.954 | locus YHR013C, strain ard1, hits give low values 1.03 | locus YHR027C, strain rpn1, hits give low values 0.989 | locus YHR030C, strain SLT2, hits give low values 1.01 and 1.03 | locus YHR079C, strain IRE1 (second series), hits give low values 0.996 | locus YHR079C, strain IRE1, hits give low values 1.06 | locus YHR094C, strain hxt1, hits give low values 1 | locus YHR129C, strain ARP1, hits give low values 1.01 | locus YHR142W, strain chs7, hits give low values 0.982 | locus YHR200W, strain rpn10, hits give low values 0.995 | locus YIL066C, strain RNR3, hits give low values 1.03 | locus YIL073C, strain SPO22, hits give low values 1.04 | locus YIL125W, strain kgd1, hits give low values 1 | locus YIR030C, strain dcg1, hits give low values 1 | locus YJL092W, strain hpr5, hits give low values 0.991 | locus YJL095W, strain BCK1 (second series), hits give low values 0.983 | locus YJL095W, strain BCK1, hits give low values 1.02 and 1.06 | locus YJL115W, strain asf1, hits give low values 0.979 | locus YJL129C, strain trk1, hits give low values 1 | locus YJL134W, strain LCB3, hits give low values 1.01 | locus YJL154C, strain vps35, hits give low values 0.991 | locus YJL164C, strain tpk1, hits give low values 0.995 | locus YJL166W, strain qcr8, hits give low values 1.02 | locus YJL168C, strain set2, hits give low values 0.997 | locus YJL187C, strain SWE1 (second series), hits give low values 1.01 | locus YJL187C, strain SWE1, hits give low values 0.998 | locus YJR043C, strain POL32, hits give low values 1.01 | locus YJR066W, strain TOR1, hits give low values 1.01 | locus YJR075W, strain HOC1, hits give low values 1.02 | locus YKL009W, strain mrt4, hits give low values 1.02 | locus YKL068W, hits give low values 1 | locus YKL085W, strain MDH1 (second series), hits give low values 1.01 | locus YKL085W, strain MDH1, hits give low values 1.01 | locus YKL160W, strain elf1, hits give low values 1.01 | locus YKR001C, strain vps1, hits give low values 0.982 | locus YKR026C, strain gcn3, hits give low values 1.07 | locus YKR091W, strain srl3, hits give low values 1 | locus YLL001W, strain dnm1, hits give low values 1.02 | locus YLL026W, hits give low values 0.992 | locus YLL041C, strain sdh2, hits give low values 0.999 | locus YLR027C, strain aat2, hits give low values 0.993 | locus YLR039C, strain RIC1, hits give low values 1 | locus YLR058C, strain SHM2, hits give low values 1.01 | locus YLR102C, strain apc9, hits give low values 0.997 | locus YLR113W, strain HOG1, hits give low values 1.04 | locus YLR221C, strain rsa3, hits give low values 0.991 | locus YLR258W, strain gsy2, hits give low values 0.991 | locus YLR262C, strain YPT6 (second series), hits give low values 0.975 | locus YLR262C, strain YPT6, hits give low values 1.09 | locus YLR268W, strain sec22, hits give low values 1.01 | locus YLR320W, strain mms22, hits give low values 0.987 | locus YLR330W, strain CHS5, hits give low values 1.01 | locus YLR342W, strain FKS1 (second series), hits give low values 0.974 | locus YLR342W, strain FKS1, hits give low values 1.01 | locus YLR357W, strain rsc2, hits give low values 1.02 | locus YLR370C, strain arc18, hits give low values 0.999 | locus YLR371W, strain rom2, hits give low values 0.991 | locus YLR384C, strain iki3, hits give low values 0.989 | locus YLR418C, strain cdc73, hits give low values 0.994 | locus YML016C, strain PPZ1, hits give low values 1.01 | locus YML032C, strain rad52, hits give low values 1.01 | locus YML120C, strain ndi1, hits give low values 0.997 | locus YML124C, strain tub3, hits give low values 0.985 | locus YMR058W, strain fet3, hits give low values 0.995 | locus YMR078C, strain ctf18, hits give low values 0.994 | locus YMR125W, strain sto1, hits give low values 0.998 | locus YMR129W, hits give low values 0.988 | locus YMR205C, strain PFK2, hits give low values 1 | locus YMR223W, strain ubp8, hits give low values 0.997 | locus YMR231W, strain pep5, hits give low values 1 | locus YMR263W, strain SAP30, hits give low values 1 | locus YMR307W, strain GAS1, hits give low values 0.969 | locus YNL067W, strain RPL9B, hits give low values 1.01 | locus YNL071W, strain lat1, hits give low values 0.984 | locus YNL153C, strain GIM3, hits give low values 1 | locus YNL183C, strain NPR1, hits give low values 1 | locus YNL209W, strain ssb2, hits give low values 0.995 | locus YNL233W, strain BNI4, hits give low values 1.02 | locus YNL248C, strain rpa49, hits give low values 1.03 | locus YNL250W, strain rad50, hits give low values 1 | locus YNL271C, strain bni1, hits give low values 1 | locus YNL298W, strain CLA4, hits give low values 0.984 | locus YNL307C, strain MCK1, hits give low values 1.03 | locus YNL322C, strain KRE1 (second series), hits give low values 1 | locus YNL322C, strain KRE1, hits give low values 1.01 | locus YNR049C, strain mso1, hits give low values 0.985 | locus YNR052C, strain pop2, hits give low values 0.999 | locus YOL012C, strain htz1 1.31 | locus YOL147C, strain pex11, hits give low values 1.01 | locus YOR001W, strain rrp6, hits give low values 0.997 | locus YOR061W, strain CKA2, hits give low values 1.02 | locus YOR069W, strain VPS5, hits give low values 1.01 | locus YOR070C, strain gyp1, hits give low values 0.999 | locus YOR080W, strain dia2, hits give low values 1.01 | locus YOR083W, strain WHI5, hits give low values 1.03 | locus YOR106W, strain vam3, hits give low values 1 | locus YOR136W, strain idh2, hits give low values 0.994 | locus YOR144C, strain elg1, hits give low values 0.991 | locus YOR184W, strain ser1, hits give low values 1.03 | locus YOR231W, strain MKK1, hits give low values 1.05 | locus YOR265W, strain rbl2, hits give low values 0.997 | locus YOR270C, strain vph1, hits give low values 0.962 | locus YOR290C, strain snf2, hits give low values 0.975 | locus YOR316C, strain cot1, hits give low values 0.999 | locus YPL051W, strain arl3, hits give low values 1.01 | locus YPL078C, strain atp4, hits give low values 1.01 | locus YPL106C, strain sse1, hits give low values 0.974 | locus YPL240C, strain hsp82, hits give low values 0.993 | locus YPL241C, strain CIN2, hits give low values 1.01 | locus YPL256C, strain CLN2, hits give low values 1.05 | locus YPR119W, strain clb2, hits give low values 1 | locus YPR141C, strain kar3, hits give low values 1.03 | locus YPR163C, strain tif3, hits give low values 1 | locus YPR167C, strain met16, hits give low values 0.998 | strain wtn01, hits give low values 0.976
